Measured values: PubChem BioAssay (NCATS)
Unmarked numbers belong to inactive results. Inconclusive results are not listed. Activity calls are given as the source filed them. The call rests on the fitted dose curve; in most records, active means well fitted curve in the direction sought with a large enough effect; inconclusive means small, poorly fitted or top-dose-only effect, or another doubt; inactive means no such curve, though single readings can be large; an effect the other way counts as inactive or inconclusive.

Legend:
[1] = Primary redox qHTS assay for identification of artifact compounds. (AID 1845223)
Procedure, shortened: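 Amplex Red (25 uM) and HRP (250 mU/mL) in HBSS, with compounds for 15 min, then 250 uM DTT for 30 min, room temperature, dark. Fluorescence 525/598 nm read; normalized to DMSO and 10 uM DA3003; Hill fit.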

[2] = Quantitative High-Throughput drug screen in 47 multiple myeloma cell lines against the NCATS MIPE library collection: FR4_PLB cell viability assay (AID 1918924; further: nearly all actives have a fitted effect of over 35% in size; further: potency means the concentration at half of the fitted maximal effect)
Procedure, shortened: (§1)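 Luminescent ATP measurement with CellTiter-Glo gives viability, scaled between DMSO-only wells (100%) and media-only wells (0%). Cells, 500 per well, faced library compounds for 48 hours at 37C.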

[3] = Quantitative High-Throughput drug screen in 47 multiple myeloma cell lines against the NCATS MIPE library collection: Delta47_JCRB cell viability assay (AID 1918925; further: nearly all actives have a fitted effect of over 45% in size; further: potency means the concentration at half of the fitted maximal effect)
Procedure, shortened: (§2)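 Viability readout: CellTiter-Glo luminescence following 5 min room-temperature incubation with reagent. Prior exposure: 48 h, 37C, humidified 5% CO2, 500 cells per well.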

[4] = Quantitative High-Throughput drug screen in 47 multiple myeloma cell lines against the NCATS MIPE library collection: EJM_DSMZ cell viability assay (AID 1918926; further: nearly all actives have a fitted effect of over 30% in size; further: potency means the concentration at half of the fitted maximal effect)
Procedure, shortened: as §2

[5] = Quantitative High-Throughput drug screen in 47 multiple myeloma cell lines against the NCATS MIPE library collection: ARP1_JJKsccF8 cell viability assay (AID 1918928; further: nearly all actives have a fitted effect of over 40% in size; further: potency means the concentration at half of the fitted maximal effect)
Procedure, shortened: (§3)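 Here, 48 h treatment with MIPE 4.0 agents at 37 °C preceded an ATP luminescence read. Plating density was 500 cells per well.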

[6] = Quantitative High-Throughput drug screen in 47 multiple myeloma cell lines against the NCATS MIPE library collection: Karpas620_DSMZ cell viability assay (AID 1918959); further: nearly all actives have a fitted effect of over 30% in size; further: potency means the concentration at half of the fitted maximal effect
Procedure, shortened: as §1

[7] = Quantitative High-Throughput drug screen in 47 multiple myeloma cell lines against the NCATS MIPE library collection: KMM1_JCRB cell viability assay (AID 1918960); further: nearly all actives have a fitted effect of over 30% in size; further: potency means the concentration at half of the fitted maximal effect;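 on viability (% of DMSO): 100% = DMSO-treated cells and 0% = medium-only wells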
Procedure, shortened: as §3

[8] = Quantitative High-Throughput drug screen in 47 multiple myeloma cell lines against the NCATS MIPE library collection: INA6_PLB cell viability assay (AID 1918965; further: nearly all actives have a fitted effect of over 55% in size; further: potency means the concentration at half of the fitted maximal effect)
Procedure, shortened: (§4)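 Steps: seed 500 cells per well; pin-transfer MIPE 4.0 library; incubate 48 h at 37C, 5% CO2, humidified; add CellTiter-Glo, 5 min room temperature; read luminescence.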

[9] = Quantitative High-Throughput drug screen in 47 multiple myeloma cell lines against the NCATS MIPE library collection: KMS27_JCRB cell viability assay (AID 1918970); conditions: KMS27 myeloma cells, CellTiter-Glo ATP viability, 48 h; viability (% of DMSO): at 45.8 µM (top of the series); further: nearly all actives have a fitted effect of over 30% in size; further: potency means the concentration at half of the fitted maximal effect
Procedure, shortened: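 ATP-based viability (CellTiter-Glo luminescence) is measured in cells treated 48 h with approved and investigational drugs at 37 °C. Controls are DMSO-only wells for full viability and media-only wells for none.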

[10] = Quantitative High-Throughput drug screen in 47 multiple myeloma cell lines against the NCATS MIPE library collection: KMS12BM_JCRB cell viability assay (AID 1918971); further: potency means the concentration at half of the fitted maximal effect; nearly all actives have a fitted effect of over 35% in size
Procedure, shortened: as §4

[11] = Quantitative High-Throughput drug screen in 47 multiple myeloma cell lines against the NCATS MIPE library collection: Karpas25_ECACC cell viability assay (AID 1918968; further: nearly all actives have a fitted effect of over 35% in size; further: potency means the concentration at half of the fitted maximal effect)
Procedure, shortened: as §2

[12] = test system: Nanoluciferase (engineered Oplophorus gracilirostris luciferase); test: Primary Nanoluciferase (NLuc) qHTS assay for identification of artifact compounds. (AID 1845222); further: potency means the concentration at half of the fitted maximal effect
Procedure, shortened: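 NLuc from S16 cell medium (1:55) plus test compounds, 15 min, room temperature. Luminescence after Nano-Glo (1:100) addition, 5 min.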

[13] = Quantitative High-Throughput drug screen in 47 multiple myeloma cell lines against the NCATS MIPE library collection: ARD_JJKsccE7 cell viability assay (AID 1918929; further: potency means the concentration at half of the fitted maximal effect)
Procedure, shortened: as §2

[14] = Quantitative High-Throughput drug screen in 47 multiple myeloma cell lines against the NCATS MIPE library collection: JIM3_ECACC cell viability assay (AID 1918963; further: nearly all actives have a fitted effect of over 35% in size; further: potency means the concentration at half of the fitted maximal effect)
Procedure, shortened: as §1

[15] = Quantitative High-Throughput drug screen in 47 multiple myeloma cell lines against the NCATS MIPE library collection: H1112_PLB cell viability assay (AID 1918967; further: nearly all actives have a fitted effect of over 30% in size; further: potency means the concentration at half of the fitted maximal effect)
Procedure, shortened: as §2

[16] = Quantitative High-Throughput drug screen in 47 multiple myeloma cell lines against the NCATS MIPE library collection: AMO1_DSMZ cell viability assay (AID 1918927; further: nearly all actives have a fitted effect of over 30% in size; further: potency means the concentration at half of the fitted maximal effect)
Procedure, shortened: as §2

[17] = Quantitative High-Throughput drug screen in 47 multiple myeloma cell lines against the NCATS MIPE library collection: JJN3_DSMZ cell viability assay (AID 1918966; further: potency means the concentration at half of the fitted maximal effect; nearly all actives have a fitted effect of over 50% in size)
Procedure, shortened: as §2

[18] = Quantitative High-Throughput drug screen in 47 multiple myeloma cell lines against the NCATS MIPE library collection: Karpas417_ECACC cell viability assay (AID 1918961); conditions: Karpas417 myeloma viability, CellTiter-Glo ATP luminescence, 48 h; viability (% of DMSO): at 45.8 µM (top of the series); further: potency means the concentration at half of the fitted maximal effect
Procedure, shortened: as §4

[19] = Quantitative High-Throughput drug screen in 47 multiple myeloma cell lines against the NCATS MIPE library collection: KHM11_PLB cell viability assay (AID 1918962); further: nearly all actives have a fitted effect of over 35% in size; further: potency means the concentration at half of the fitted maximal effect
Procedure, shortened: as §1

[20] = Quantitative High-Throughput drug screen in 47 multiple myeloma cell lines against the NCATS MIPE library collection: JIM1_ECACC cell viability assay (AID 1918964; further: potency means the concentration at half of the fitted maximal effect)
Procedure, shortened: as §2

CC(C)(OCc1nn(Cc2ccccc2)c2ccccc12)C(=O)O
outcome [1]: inactive | Potency [2]: inactive | Potency [3]: inactive | Potency [4]: 9.35 µM (active) | Potency [5]: inactive | Potency [6]: inactive | Potency [7]: inactive | Potency [8]: inactive | Potency [9]: inactive | Potency [10]: 0.418 µM (active)

CCC(=O)N1CCN(c2ccc(-n3c(=O)ccc4cnc5ccc(-c6cnc7ccccc7c6)cc5c43)cc2C(F)(F)F)CC1
redox activity (% of DA3003) [1]: -10.4% [at 11.5 µM] | Potency [2]: 0.0132 µM (active) | Potency [3]: 0.0166 µM (active) | Potency [8]: 0.0148 µM (active) | Potency [11]: 0.0332 µM (active) | Potency [10]: 0.0047 µM (active)

COc1cc2ncnc(Nc3cc(Br)c(O)c(Br)c3)c2cc1OC
Potency [12]: inactive | outcome [1]: inactive | Potency [4]: 0.003 µM (active) | Potency [5]: 1.32 µM (active) | Potency [13]: 13.2 µM (active) | Potency [14]: 0.935 µM (active) | Potency [8]: 0.148 µM (active) | Potency [15]: 0.0418 µM (active) | Potency [10]: 0.0019 µM (active)

Cc1cnc(-c2cc(N3CCN(C(=O)CCS(C)(=O)=O)CC3)ncc2Cl)c(C)c1
Potency [12]: inactive | Potency [2]: inactive | Potency [3]: inactive | Potency [4]: 0.0132 µM (active) | Potency [5]: inactive | Potency [13]: inactive | Potency [6]: inactive | Potency [14]: inactive | Potency [8]: 18.7 µM (active) | Potency [15]: inactive

Cc1cc2c(cc1C1(c3ccc(C(=O)O)cn3)CC1)C(C)(C)CCC2(C)C
outcome [1]: inactive | Potency [2]: inactive | Potency [4]: inactive | Potency [16]: 5.26 µM (active) | Potency [5]: 26.4 µM (active) | Potency [6]: inactive | Potency [7]: inactive | Potency [14]: 0.332 µM (active) | Potency [17]: 1.05 µM (active) | Potency [15]: 0.118 µM (active) | Potency [10]: 3.32 µM (active)

NS(=O)(=O)c1ccc(Nc2nc(OCC3CCCCC3)c3[nH]cnc3n2)cc1
Potency [12]: inactive | outcome [1]: inactive | Potency [3]: 16.6 µM (active) | Potency [16]: 18.7 µM (active) | Potency [13]: 16.6 µM (active) | Potency [7]: 18.7 µM (active) | Potency [18]: 14.8 µM (active) | Potency [19]: 26.4 µM (active) | Potency [14]: 20.9 µM (active) | Potency [20]: 20.9 µM (active) | Potency [8]: 3.32 µM (active) | Potency [11]: 13.2 µM (active) | Potency [10]: 26.4 µM (active)

COc1ccc(-c2ccc3ncc4c(c3c2)n(-c2ccc(N3CCNCC3)c(C(F)(F)F)c2)c(=O)n4C)cn1
Potency [12]: inactive | Potency [6]: 0.0833 µM (active) | Potency [15]: 0.0935 µM (active) | Potency [10]: 0.332 µM (active)

COc1cc2nccc(Oc3ccc(NC(=O)Nc4cc(C)on4)c(Cl)c3)c2cc1OC
outcome [1]: inactive | Potency [2]: 20.9 µM (active) | Potency [3]: 18.7 µM (active) | Potency [4]: 13.2 µM (active) | Potency [16]: 4.18 µM (active) | Potency [13]: 6.62 µM (active) | Potency [7]: 3.72 µM (active) | Potency [8]: 23.5 µM (active) | Potency [17]: 26.4 µM (active) | Potency [11]: 20.9 µM (active) | Potency [9]: inactive | Potency [10]: 23.5 µM (active)

CNc1nc(Nc2ccc(C(=O)N3CCOCC3)cc2OC)ncc1Cl
outcome [1]: inactive | Potency [2]: inactive | Potency [3]: inactive | Potency [4]: inactive | Potency [16]: inactive | Potency [7]: inactive | Potency [14]: 20.9 µM (active) | Potency [11]: inactive | Potency [10]: 14.8 µM (active)

CN(C)CCOc1cc(-c2cn[nH]c2)ccc1NC(=O)C1COc2ccccc2O1 (stereo not given)
Potency [12]: inactive | Potency [13]: inactive | viability (% of DMSO) [18]: 64.1% (active) | Potency [19]: inactive | Potency [14]: 18.7 µM (active) | Potency [8]: 13.2 µM (active) | Potency [15]: inactive

COc1cc(Nc2nc3ccccc3nc2NS(=O)(=O)c2ccc(NC(=O)c3ccc(C)c(OC)c3)cc2)cc(OC)c1
Potency [12]: inactive | outcome [1]: inactive | Potency [14]: 13.2 µM (active) | Potency [8]: 16.6 µM (active)

NC(=O)c1ccc(N(C(N)=O)c2c(F)cccc2F)nc1-c1ccc(F)cc1F
outcome [1]: inactive | Potency [2]: inactive | Potency [3]: 5.9 µM (active) | Potency [5]: inactive | Potency [6]: inactive | Potency [7]: inactive | Potency [14]: 11.8 µM (active) | Potency [20]: inactive | Potency [8]: 18.7 µM (active) | Potency [15]: 5.26 µM (active) | Potency [11]: 7.43 µM (active) | Potency [9]: inactive

O=C(O)CCNc1cc(N2CCc3ccccc3CC2)nc(-c2ccccn2)n1
outcome [1]: inactive | Potency [2]: inactive | Potency [3]: inactive | Potency [13]: inactive | Potency [18]: inactive | Potency [8]: 16.6 µM (active) | Potency [15]: inactive | Potency [11]: 16.6 µM (active) | Potency [10]: 0.0372 µM (active)

COc1nccc(-c2c(-c3ccc(F)cc3)ncn2C2CCNCC2)n1
Potency [12]: inactive | outcome [1]: inactive | Potency [16]: inactive | Potency [6]: inactive | Potency [7]: inactive | Potency [8]: 10.5 µM (active) | Potency [15]: 1.66 µM (active) | Potency [11]: inactive | Potency [10]: 20.9 µM (active)

CC(C)(C)c1nc(-c2cccc(NS(=O)(=O)c3c(F)cccc3F)c2F)c(-c2ccnc(N)n2)s1
Potency [12]: inactive | Potency [3]: 3.32 µM (active) | Potency [4]: 20.9 µM (active) | Potency [16]: 3.72 µM (active) | Potency [13]: 18.7 µM (active) | Potency [7]: 3.32 µM (active) | Potency [18]: 5.9 µM (active) | Potency [19]: 5.9 µM (active) | Potency [8]: 0.264 µM (active) | Potency [17]: 3.32 µM (active) | Potency [15]: 8.33 µM (active) | Potency [11]: 5.26 µM (active) | Potency [9]: 16.6 µM (active)

CN1CCC(COc2cnc(-c3cccc(Cn4nc(-c5cccc(C#N)c5)ccc4=O)c3)nc2)CC1
outcome [1]: inactive | Potency [2]: 26.4 µM (active) | Potency [3]: 0.209 µM (active) | Potency [5]: 20.9 µM (active) | Potency [13]: inactive | Potency [7]: inactive | Potency [14]: 0.372 µM (active) | Potency [20]: inactive | Potency [8]: 0.418 µM (active) | Potency [17]: 0.0332 µM (active) | Potency [15]: 0.118 µM (active) | Potency [11]: 0.0743 µM (active) | Potency [10]: 13.2 µM (active)

CCCCn1c(=O)n(Cc2ccccc2F)c(=O)c2[nH]c(Cc3ccc(NC(C)=O)cc3)nc21
Potency [12]: 13.5 µM (active) | outcome [1]: inactive | Potency [3]: inactive | Potency [13]: inactive | Potency [7]: inactive | Potency [14]: 23.5 µM (active) | Potency [20]: 0.0042 µM (active) | Potency [15]: inactive | Potency [9]: inactive
